In test [1] the target is T1, Ephrin type-B receptor 2 (Homo sapiens) (UniProt P29323).
T1 sequence (whole entry): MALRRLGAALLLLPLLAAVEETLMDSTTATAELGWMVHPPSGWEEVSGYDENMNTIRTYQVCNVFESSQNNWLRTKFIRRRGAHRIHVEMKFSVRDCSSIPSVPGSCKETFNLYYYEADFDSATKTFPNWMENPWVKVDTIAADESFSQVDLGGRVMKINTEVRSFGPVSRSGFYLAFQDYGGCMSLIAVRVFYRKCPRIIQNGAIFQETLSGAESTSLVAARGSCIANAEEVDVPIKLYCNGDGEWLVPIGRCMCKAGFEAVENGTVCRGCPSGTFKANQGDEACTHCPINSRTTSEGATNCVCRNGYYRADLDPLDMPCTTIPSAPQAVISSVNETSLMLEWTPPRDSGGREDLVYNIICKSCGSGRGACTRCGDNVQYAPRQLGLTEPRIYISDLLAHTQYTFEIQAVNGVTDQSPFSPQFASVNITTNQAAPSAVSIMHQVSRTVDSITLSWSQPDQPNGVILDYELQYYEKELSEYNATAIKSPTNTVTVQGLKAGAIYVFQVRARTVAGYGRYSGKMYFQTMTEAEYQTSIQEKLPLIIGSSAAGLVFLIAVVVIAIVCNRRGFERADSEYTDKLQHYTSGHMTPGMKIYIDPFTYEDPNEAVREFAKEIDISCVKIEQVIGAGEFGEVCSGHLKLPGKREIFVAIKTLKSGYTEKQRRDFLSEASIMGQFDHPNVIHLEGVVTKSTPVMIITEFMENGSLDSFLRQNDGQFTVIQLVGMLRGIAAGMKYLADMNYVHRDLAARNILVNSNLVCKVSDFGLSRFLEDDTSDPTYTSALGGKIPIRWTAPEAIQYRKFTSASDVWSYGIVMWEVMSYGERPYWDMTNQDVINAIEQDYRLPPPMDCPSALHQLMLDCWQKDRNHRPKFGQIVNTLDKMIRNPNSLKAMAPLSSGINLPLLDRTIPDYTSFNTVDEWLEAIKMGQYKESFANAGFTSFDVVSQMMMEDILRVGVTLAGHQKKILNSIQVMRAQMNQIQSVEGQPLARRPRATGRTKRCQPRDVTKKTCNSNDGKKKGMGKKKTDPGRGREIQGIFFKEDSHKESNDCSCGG
The settings on record: at 1 µM.

In test [2] the target is T2, Ephrin type-B receptor 3 (Homo sapiens) (UniProt P54753).
T2 sequence (whole entry): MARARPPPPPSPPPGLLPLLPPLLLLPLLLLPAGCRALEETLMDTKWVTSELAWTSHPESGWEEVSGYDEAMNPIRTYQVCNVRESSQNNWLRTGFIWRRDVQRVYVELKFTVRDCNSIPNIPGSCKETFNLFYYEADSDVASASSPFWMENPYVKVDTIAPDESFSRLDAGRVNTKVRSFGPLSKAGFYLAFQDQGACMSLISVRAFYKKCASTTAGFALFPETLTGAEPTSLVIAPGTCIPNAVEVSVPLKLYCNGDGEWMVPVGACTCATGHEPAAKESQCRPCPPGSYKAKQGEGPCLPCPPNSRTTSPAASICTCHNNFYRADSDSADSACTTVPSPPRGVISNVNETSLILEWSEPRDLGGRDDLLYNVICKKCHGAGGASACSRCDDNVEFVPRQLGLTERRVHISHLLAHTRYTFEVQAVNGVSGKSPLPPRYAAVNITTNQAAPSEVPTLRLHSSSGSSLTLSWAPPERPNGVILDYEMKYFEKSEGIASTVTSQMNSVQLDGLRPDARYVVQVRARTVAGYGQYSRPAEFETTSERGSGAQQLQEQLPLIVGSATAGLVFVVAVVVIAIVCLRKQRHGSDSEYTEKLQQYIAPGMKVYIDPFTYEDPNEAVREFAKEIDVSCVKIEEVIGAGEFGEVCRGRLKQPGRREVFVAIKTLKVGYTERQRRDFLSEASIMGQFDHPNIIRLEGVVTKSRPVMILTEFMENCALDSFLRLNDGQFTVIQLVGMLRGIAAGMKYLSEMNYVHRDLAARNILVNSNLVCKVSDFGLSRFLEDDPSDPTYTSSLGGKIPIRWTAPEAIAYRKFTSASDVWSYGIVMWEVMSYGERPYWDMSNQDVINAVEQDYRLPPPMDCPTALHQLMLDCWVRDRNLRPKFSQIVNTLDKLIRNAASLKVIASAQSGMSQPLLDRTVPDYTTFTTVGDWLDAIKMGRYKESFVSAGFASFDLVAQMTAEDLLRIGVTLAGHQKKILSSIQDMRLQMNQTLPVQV
The settings on record: at 0.1 µM.

Test [3] has as its target T2, Ephrin type-B receptor 3 (Homo sapiens). The conditions noted are these: at 1 µM.
Test [4] deals with T3, Ephrin type-B receptor 4 (Homo sapiens) (UniProt P54760).
T3 sequence (whole entry): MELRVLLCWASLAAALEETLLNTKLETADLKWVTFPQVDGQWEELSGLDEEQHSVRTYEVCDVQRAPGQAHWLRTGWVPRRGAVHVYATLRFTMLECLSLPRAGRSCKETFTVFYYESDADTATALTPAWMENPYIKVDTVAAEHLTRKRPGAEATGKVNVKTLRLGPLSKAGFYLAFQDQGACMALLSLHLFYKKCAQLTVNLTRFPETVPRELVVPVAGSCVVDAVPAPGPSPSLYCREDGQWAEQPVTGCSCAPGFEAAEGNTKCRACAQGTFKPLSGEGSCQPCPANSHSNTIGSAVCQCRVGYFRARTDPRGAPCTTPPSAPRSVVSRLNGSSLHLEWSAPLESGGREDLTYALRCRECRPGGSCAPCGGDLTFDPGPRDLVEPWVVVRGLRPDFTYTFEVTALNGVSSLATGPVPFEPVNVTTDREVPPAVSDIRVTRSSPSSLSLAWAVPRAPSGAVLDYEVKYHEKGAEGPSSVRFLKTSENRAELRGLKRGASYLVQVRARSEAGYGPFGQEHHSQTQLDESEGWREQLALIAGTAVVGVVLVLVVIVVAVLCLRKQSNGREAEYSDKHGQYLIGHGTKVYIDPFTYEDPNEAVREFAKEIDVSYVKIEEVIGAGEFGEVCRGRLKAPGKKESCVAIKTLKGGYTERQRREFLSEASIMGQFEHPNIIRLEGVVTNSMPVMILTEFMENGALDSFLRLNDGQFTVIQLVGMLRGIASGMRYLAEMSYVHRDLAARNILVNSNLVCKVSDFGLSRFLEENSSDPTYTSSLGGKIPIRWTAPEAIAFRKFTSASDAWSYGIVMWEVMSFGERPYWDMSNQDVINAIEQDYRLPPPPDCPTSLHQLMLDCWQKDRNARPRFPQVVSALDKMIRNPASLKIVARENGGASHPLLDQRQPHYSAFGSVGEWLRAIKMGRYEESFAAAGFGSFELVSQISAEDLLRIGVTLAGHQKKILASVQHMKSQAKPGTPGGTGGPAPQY
The settings on record: at 0.1 µM.

Test [5] deals with T3, Ephrin type-B receptor 4 (Homo sapiens). The settings on record: at 1 µM.
Test [6] has as its target Receptor tyrosine-protein kinase erbB-2 (Homo sapiens) (UniProt P04626). The settings on record: at 0.1 µM.
The target is the same in test [7]. The conditions noted are these: at 1 µM.
In test [8] the target is Receptor tyrosine-protein kinase erbB-4 (Homo sapiens) (UniProt Q15303). The conditions noted are these: at 0.1 µM.
Chain of Receptor tyrosine-protein kinase erbB-4 (Homo sapiens) (Q15303 whole entry): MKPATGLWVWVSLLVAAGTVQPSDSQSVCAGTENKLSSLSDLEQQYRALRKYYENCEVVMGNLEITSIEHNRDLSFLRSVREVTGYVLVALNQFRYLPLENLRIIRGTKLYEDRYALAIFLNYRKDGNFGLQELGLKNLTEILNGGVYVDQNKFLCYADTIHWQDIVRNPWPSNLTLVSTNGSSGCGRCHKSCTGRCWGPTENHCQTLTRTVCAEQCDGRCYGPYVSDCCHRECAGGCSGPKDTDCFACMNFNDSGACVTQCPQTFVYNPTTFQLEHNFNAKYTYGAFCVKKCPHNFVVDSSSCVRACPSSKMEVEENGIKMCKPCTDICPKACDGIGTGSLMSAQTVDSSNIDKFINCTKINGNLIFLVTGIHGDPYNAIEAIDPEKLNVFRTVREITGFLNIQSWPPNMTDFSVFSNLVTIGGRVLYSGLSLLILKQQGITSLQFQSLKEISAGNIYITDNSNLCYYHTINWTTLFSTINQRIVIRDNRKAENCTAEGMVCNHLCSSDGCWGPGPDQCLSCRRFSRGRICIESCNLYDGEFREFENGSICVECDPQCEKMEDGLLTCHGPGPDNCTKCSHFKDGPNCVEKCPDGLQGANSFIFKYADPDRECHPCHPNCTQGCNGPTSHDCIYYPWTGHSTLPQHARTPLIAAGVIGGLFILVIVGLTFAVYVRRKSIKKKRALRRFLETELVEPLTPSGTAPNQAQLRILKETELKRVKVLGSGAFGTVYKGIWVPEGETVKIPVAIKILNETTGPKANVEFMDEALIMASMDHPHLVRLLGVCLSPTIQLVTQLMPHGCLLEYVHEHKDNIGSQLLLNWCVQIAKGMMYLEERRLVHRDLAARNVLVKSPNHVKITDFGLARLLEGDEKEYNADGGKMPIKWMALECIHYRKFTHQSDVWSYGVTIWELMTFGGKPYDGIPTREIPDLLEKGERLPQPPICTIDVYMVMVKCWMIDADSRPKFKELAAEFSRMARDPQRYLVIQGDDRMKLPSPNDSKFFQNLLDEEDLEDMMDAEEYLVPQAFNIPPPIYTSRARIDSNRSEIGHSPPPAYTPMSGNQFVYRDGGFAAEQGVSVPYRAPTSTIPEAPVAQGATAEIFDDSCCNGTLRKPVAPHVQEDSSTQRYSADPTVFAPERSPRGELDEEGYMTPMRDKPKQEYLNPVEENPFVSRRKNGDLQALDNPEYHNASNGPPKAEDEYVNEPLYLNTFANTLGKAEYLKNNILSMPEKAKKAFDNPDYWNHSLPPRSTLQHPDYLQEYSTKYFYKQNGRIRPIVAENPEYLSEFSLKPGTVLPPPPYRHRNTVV
For test [9] the target is unchanged. The conditions noted are these: at 1 µM.
For test [10], the target named is Tyrosine-protein kinase Fer (Homo sapiens) (UniProt P16591). The settings on record: at 0.1 µM.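 Note: reported figures are averaged percent inhibition of FER.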
Chain of Tyrosine-protein kinase Fer (Homo sapiens) (P16591 whole entry, looked up): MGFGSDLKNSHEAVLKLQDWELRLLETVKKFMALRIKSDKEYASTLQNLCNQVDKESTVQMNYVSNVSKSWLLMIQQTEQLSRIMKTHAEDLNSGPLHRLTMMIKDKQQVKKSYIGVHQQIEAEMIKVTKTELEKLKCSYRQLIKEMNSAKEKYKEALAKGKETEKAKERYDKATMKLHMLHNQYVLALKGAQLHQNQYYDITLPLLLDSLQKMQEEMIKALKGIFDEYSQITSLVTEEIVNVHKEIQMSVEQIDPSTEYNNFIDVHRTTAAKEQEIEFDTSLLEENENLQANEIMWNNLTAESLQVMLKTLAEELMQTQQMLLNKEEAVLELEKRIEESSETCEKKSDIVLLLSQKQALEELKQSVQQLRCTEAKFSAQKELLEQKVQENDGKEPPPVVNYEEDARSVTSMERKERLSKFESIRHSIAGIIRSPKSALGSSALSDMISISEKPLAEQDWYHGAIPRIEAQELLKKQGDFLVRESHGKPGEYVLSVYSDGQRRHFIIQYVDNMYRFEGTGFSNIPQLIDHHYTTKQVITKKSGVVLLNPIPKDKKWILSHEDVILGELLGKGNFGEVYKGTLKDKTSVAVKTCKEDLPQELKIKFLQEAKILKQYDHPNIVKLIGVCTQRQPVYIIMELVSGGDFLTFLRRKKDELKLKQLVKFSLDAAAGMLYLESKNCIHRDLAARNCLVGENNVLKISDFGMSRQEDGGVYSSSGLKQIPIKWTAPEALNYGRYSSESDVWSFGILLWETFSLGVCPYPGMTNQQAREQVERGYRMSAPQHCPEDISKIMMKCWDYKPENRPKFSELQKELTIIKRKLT

Several values for one entry are separate records, joined by “and”; a condition that tells them apart may be missing. Identical values can stand only once.

Usually inhibition stands for the change of the read-out against control, counted positive when it falls.

Chain of Receptor tyrosine-protein kinase erbB-2 (Homo sapiens) (P04626 whole entry): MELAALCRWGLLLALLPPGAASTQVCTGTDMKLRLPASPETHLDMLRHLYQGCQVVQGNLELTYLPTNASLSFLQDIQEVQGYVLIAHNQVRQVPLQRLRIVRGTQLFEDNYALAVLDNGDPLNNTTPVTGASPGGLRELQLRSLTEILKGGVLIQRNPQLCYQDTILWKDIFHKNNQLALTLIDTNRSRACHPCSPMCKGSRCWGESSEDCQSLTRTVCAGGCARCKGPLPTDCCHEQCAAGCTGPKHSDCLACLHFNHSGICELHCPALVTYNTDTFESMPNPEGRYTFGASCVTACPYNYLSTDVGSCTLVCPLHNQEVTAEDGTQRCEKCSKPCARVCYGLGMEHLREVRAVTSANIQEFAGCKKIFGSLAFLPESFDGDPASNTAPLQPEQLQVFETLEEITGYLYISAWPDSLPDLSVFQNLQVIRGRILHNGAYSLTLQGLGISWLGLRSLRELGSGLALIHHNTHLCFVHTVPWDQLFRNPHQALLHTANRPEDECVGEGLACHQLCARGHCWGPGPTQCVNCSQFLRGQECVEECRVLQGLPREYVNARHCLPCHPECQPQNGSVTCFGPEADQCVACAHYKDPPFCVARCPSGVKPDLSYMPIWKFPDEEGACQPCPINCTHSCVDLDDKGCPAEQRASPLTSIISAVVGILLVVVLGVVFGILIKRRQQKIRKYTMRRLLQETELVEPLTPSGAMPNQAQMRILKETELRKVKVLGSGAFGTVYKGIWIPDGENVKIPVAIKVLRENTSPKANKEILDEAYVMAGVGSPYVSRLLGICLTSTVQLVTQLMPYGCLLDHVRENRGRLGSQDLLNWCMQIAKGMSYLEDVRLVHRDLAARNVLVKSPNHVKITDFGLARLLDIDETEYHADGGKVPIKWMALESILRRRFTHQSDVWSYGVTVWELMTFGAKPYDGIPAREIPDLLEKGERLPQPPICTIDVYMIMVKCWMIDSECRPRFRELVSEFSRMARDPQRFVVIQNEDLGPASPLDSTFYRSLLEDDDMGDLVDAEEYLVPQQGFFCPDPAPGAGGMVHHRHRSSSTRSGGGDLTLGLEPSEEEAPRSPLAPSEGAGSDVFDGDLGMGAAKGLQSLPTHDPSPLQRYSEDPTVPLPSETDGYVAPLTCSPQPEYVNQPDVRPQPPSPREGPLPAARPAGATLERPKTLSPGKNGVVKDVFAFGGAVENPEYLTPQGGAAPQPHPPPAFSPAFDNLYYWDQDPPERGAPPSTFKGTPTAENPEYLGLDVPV

Consider `COc1ccccc1-c1cc(/C=C2\C(=O)Nc3ncc(Br)cc32)cc(Br)c1O`, for which the inhibition in test [1] was 7.78%; in [2] it was 8.03%; in test [3] it was 5.59%; in [4], 1.76%; in test [5] it was 4.26%; in [6], 1.14%. The inhibition is -4.15% in test [7], 11.2% in [8], 17.7% in test [9] and 1.71% in test [10].

On to `O=C1Nc2ccccc2/C1=C1\CCc2cc(O)ccc21`, for which the inhibition was found to be 9.85% in test [1]; 7.65% in [2]; 3.73% in test [3]; 1.66% in test [4]; 2.84% in [5]; 0.88% in [6]. For the same compound, the inhibition was -3.46% in [7], 8.95% in test [8], 13.7% in test [9] and 7% in test [10].

Consider `Fc1cccc(COc2ccc(Nc3ncncc3C#Cc3ccccc3)cc2Cl)c1`, for which the inhibition was 11.3% in test [1]; 4.96% in [2]; 3.65% in test [3]; 1.3% in test [4]; 2.18% in [5]; 3.69% in test [6]. Also, the inhibition in test [7] turned out to be 4.08%; in test [8] it was 9.32%; in test [9], 19%; in test [10], 2.19%.

With `CC(C)c1ccc(-c2cc(-c3c[nH]nc3-c3ccccn3)ccn2)cc1`, the inhibition worked out at 5.4% in test [1]; 3.79% in [2]; 1.74% in test [3]; 0.47% in [4]; 2.78% in [5]; 0.79% in test [6]. Besides, the inhibition in test [7] was -1.43%; in test [8], 4.41%; in [9], 6.32%; in [10] it was 2.22%.

Take `CN1CCN(Cc2ccc(-c3cc4ncnc(Nc5ccc(OCc6cccc(F)c6)c(Cl)c5)c4s3)o2)CC1`: the inhibition in test [1] was 8.33% and 7.32%; in test [2] it was 3.73% and 7.71%; in [3], 4.63% and 4.53%; in test [4], 0.3% and 3.67%; in test [5] it was 6.48% and 3.12%; in test [6], 5.26% and 7.95%. The inhibition was 62.3% and 65% in [7]; 81.7% and 91.1% in test [8]; 93% and 97.8% in test [9]; 1.93% and 6.27% in test [10].

On to `COC(=O)Nc1nc2cc(Oc3ccc(NC(=O)Nc4ccccc4)cc3)ccc2[nH]1`, for which the inhibition in test [1] was determined as 4.12%; in [2] it was 3.87%; in test [3], 1.72%; in test [4], 0.78%; in test [5], 0.42%; in test [6] it was 3.5%. For the same compound, the inhibition is 3.12% in test [7], 7.18% in [8], 7.92% in [9] and 2.73% in test [10].

As to `CS(=O)(=O)Nc1ccc(-c2cc(-c3ccccc3)cc(C(N)=O)c2N)cc1`, the inhibition in test [1] was found to be 5.3%; in [2], 0.56%; in [3], 2.36%; in test [4], 0.54%; in [5] it was 0.87%; in [6], 1.08%. Further, the inhibition in test [7] is 6.84%; in test [8], 4.73%; in test [9] it was 11.9%; in [10], -2.85%.

Take `COc1ccc(Nc2ncc(-c3ccccc3)o2)cc1OC`: the inhibition in test [1] is -1.55%; in test [2], 2.4%; in [3], -5.15%; in [4] it was 2.84%; in [5] it was 6.24%; in test [6], 0.01%. In addition, the inhibition was -2.56% in [7], 6.4% in test [8], 8.57% in [9] and 0.47% in test [10].

Values taken from ChEMBL document CHEMBL1961873, “Compounds: GSK PKIS; Assays: Nanosyn kinase panel” (2012).
